Results reported in PubChem BioAssay (NCATS).
Where “and” joins values, the source holds several entries; their conditions need not be identical. Identical values can stand only once. Inconclusive results are not listed. Entries that show only a call come without a potency. Calls of active or inactive are those of the source. Unless noted, calls follow the shape of the dose curve; as a rule, active = well fitted curve in the direction sought with a large enough effect; inconclusive = small, poorly fitted or top-dose-only effect, or another doubt; inactive = no such curve, though single readings can be large; an effect the other way counts as inactive or inconclusive.

Experiments:
[1] = target: phosphoglycerate mutase (Leishmania major) (UniProt Q4Q090); assay: qHTS Validation Assay to Find Inhibitors of Phosphoglycerate Mutase (AID 504548); also: series mostly up to about 58 µM
In short: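 Luminescent end-point read-out via Kinase-GloPlus after a 10-minute development. Reaction: 1.25nM Leishmania major PGAM with substrate and compound, 45 minutes at room temperature in TEA buffer (pH 7.6) with MgCl2 and Tween-20.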

[2] = qHTS for Inhibitors of ATXN expression: Validation of Cytotoxic Assay (AID 588349)
In short: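 HEK293 cells treated with titrated compound for 72 hr at 37 degrees C; viability read as intracellular ATP by CellTiter Glo luminescence.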

[3] = qHTS for Inhibitors of ATXN expression: Validation (AID 588378); also: series mostly up to about 57 µM; nearly all actives have a fitted effect of over 75% in size
In short: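 HEK293 cells carrying ATXN2-firefly luciferase reporter, treated with compound 24 h at 37 °C. Viability read first by CellTiter-Fluor (405/525 nm), then reporter expression by Bright-Glo luminescence; controls were a known ATXN2 expression inhibitor and a luciferase inhibitor.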

[4] = target: DNA dC->dU-editing enzyme APOBEC-3G (Homo sapiens) (UniProt Q9HC16); assay: qHTS for inhibitors of Vif-A3G interactions: Validation (AID 588379)
In short: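 HeLa cells stably expressing Vif and A3G-eYFP, 700 cells/well, incubated overnight at 37 deg C, then exposed to compound overnight at 37 deg C. Inhibition of Vif-mediated degradation read as increased yellow fluorescence (Ex 488/Em 500-530) by laser-scanning cytometry.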

[5] = target: Ubiquitin carboxyl-terminal hydrolase 1 (Homo sapiens) (UniProt O94782); assay: Inhibitors of USP1/UAF1: Pilot qHTS (AID 504865);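 also: rhodamine fluorescence freed from ubiquitin-rhodamine substrate followed over time; top concentration of the series differs between compounds; nearly all actives have a fitted effect of over 35% in size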
In short: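 USP1/UAF1 complex at 1 nM preincubated 15 min at room temperature with compound, then Ub-Rho substrate added at 150 nM final. Fluorescence (480/540 nm) read kinetically in 50 mM HEPES pH 7.8, 0.5 mM EDTA, 1 mM TCEP, 0.1 mg/ml BSA, 0.01% Tween-20.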

[6] = target: Estrogen receptor (Homo sapiens) (UniProt P03372); assay: qHTS assay for small molecule antagonists of estrogen receptor alpha signaling (AID 588513; active = well fitted curve in the direction sought with a large enough effect in the signal ratio, with a control signal flat, not every such curve was filed as active; the % refers to the signal ratio)
In short: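 ER-alpha-UAS-bla GripTite HEK 293 cells in 2% charcoal/dextran-treated FBS medium; compounds titrated (1:2, duplicate), then stimulated with 0.5 nM 17-beta-estradiol for 18 h at 37C. CCF4 beta-lactamase fluorescence; Hill-fit IC50 and efficacy.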

[7] = target: Estrogen receptor (Homo sapiens) (UniProt P03372); assay: qHTS assay for small molecule agonists of estrogen receptor alpha signaling (AID 588514; calls by dose curve; also: nearly all actives have a fitted effect of over 70% in size)
In short: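 ER-alpha-UAS-bla GripTite HEK293 cells, 5000/well in 2% charcoal/dextran-stripped FBS medium, treated with compound titrations 18 h at 37 C. CCF4 beta-lactamase read by fluorescence after 2 h RT; normalised to 20 nM 17-beta-estradiol (100%) and DMSO (0%), Hill fit for EC50 and efficacy.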

[8] = target: Glucocorticoid receptor (Homo sapiens) (UniProt P04150); assay: qHTS assay for small molecule agonists of glucocorticoid receptor signaling (AID 588532; active = well fitted curve in the direction sought with a large enough effect in the signal ratio, with a control signal flat; the % refers to the signal ratio); details: HeLa MMTV-bla, beta-lactamase ratio, agonist, 18 h; activation: stronger effect = higher value, percent of dexamethasone control, DMSO zero
In short: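 Agonist-mode qHTS: GRE-driven beta-lactamase in HeLa cells exposed 18 h to titrated compounds (up to 92 uM), then CCF4 ratio read after 2 h at RT; Hill-fitted EC50, efficacy relative to 0.1 uM dexamethasone.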

[9] = target: Glucocorticoid receptor (Homo sapiens) (UniProt P04150); assay: qHTS assay for small molecule antagonists of glucocorticoid receptor signaling (AID 588533; active = well fitted inhibition curve with a large enough effect in the signal ratio, with a control signal flat, not every such curve was filed as active; the % refers to the signal ratio;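 also: cells stimulated with 2 nM dexamethasone as agonist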)
In short: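 Antagonist-mode qHTS: compound titrations added to GRE-bla HeLa cells, then dexamethasone 2 nM final; 18 h, 37 C. CCF4 FRET fluorescence normalized to dexamethasone and DMSO; IC50 from Hill fit.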

[10] = qHTS assay for small molecule antagonists of peroxisome proliferator-activated receptor delta signaling (AID 588535; active = well fitted inhibition curve with a large enough effect in the signal ratio, with a control signal flat, not every such curve was filed as active; the % refers to the signal ratio;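 as to max response: cells co-treated with a PPAR-delta agonist as stimulator during compound exposure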); details: HEK293T PPARd-UAS-bla, beta-lactamase FRET ratio, 18 h; 460 nm channel
In short: (§1)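 HEK293T PPAR-delta-UAS-bla cells, 4000/well, 2% charcoal/dextran FBS; 5 h 37 C; cpd titration; 18 h 37 C; CCF4 2 h RT; FI 460/530 nm; Hill fit → IC50, efficacy.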

[11] = target: Peroxisome proliferator-activated receptor delta (Homo sapiens) (UniProt Q03181); assay: as above
In short: as §1

[12] = target: Peroxisome proliferator-activated receptor gamma (Homo sapiens) (UniProt P37231); assay: qHTS assay for small molecule agonists of peroxisome proliferator-activated receptor gamma signaling (AID 588536; active = well fitted curve in the direction sought with a large enough effect in the signal ratio, with a control signal flat, not every such curve was filed as active; the % refers to the signal ratio)
In short: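 Test agents, titrated, stimulated HEK293 UAS-bla cells overnight (16 h, 37 C). Substrate CCF4 was then added for two hours at room temperature before fluorescence reading.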

[13] = target: Peroxisome proliferator-activated receptor gamma (Homo sapiens) (UniProt P37231); assay: qHTS assay for small molecule antagonists of peroxisome proliferator-activated receptor gamma signaling (AID 588537; active = well fitted inhibition curve with a large enough effect in the signal ratio, with a control signal flat, not every such curve was filed as active; the % refers to the signal ratio;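 also: reporter cells co-stimulated with 50 nM rosiglitazone agonist during compound treatment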)
In short: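 Antagonist mode, beta-lactamase reporter in HEK293; charcoal/dextran FBS 1%; 3000 cells/well, 37 C 6-6.5 h; cpd titration + rosiglitazone 50 nM final, 16 h 37 C; CCF4, 2 h RT; 460/530 nm; Hill fit → IC50, efficacy.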

[14] = target: Vitamin D3 receptor (Homo sapiens) (UniProt P11473); assay: qHTS assay for small molecule antagonists of vitamin D receptor signaling (AID 588541; calls by dose curve;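 also: receptor activated by calcitriol during compound treatment; series mostly up to about 77 µM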)
In short: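 Antagonist-mode beta-lactamase reporter assay: HEK293T VDR-UAS-bla cells were exposed to titrated compound alongside 1-alpha,25-dihydroxyvitamin D3 at 3 nM final for 16 h. Values were normalized to the 50 nM agonist control and DMSO basal, with IC50 and efficacy from Hill equation fits.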

[15] = target: Vitamin D3 receptor (Homo sapiens) (UniProt P11473); assay: qHTS assay for small molecule agonists of vitamin D receptor signaling (AID 588543; calls by dose curve)
In short: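 VDR-UAS-bla HEK293T cells, 2000/well, 2% charcoal-stripped FBS; compound titration 16 h at 37 C; CCF4 beta-lactamase ratio read. Normalized to 50 nM 1-alpha,25-dihydroxyvitamin D3 (100%) and DMSO; Hill fit gives EC50, efficacy.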

[16] = qHTS assay for small molecule agonists of retinoid X receptor alpha signaling (AID 588544); details: HEK293T RXRa-UAS-bla, beta-lactamase reporter, 18 h; 530 nm emission
[17] = target: Thyroid hormone receptor beta (Homo sapiens) (UniProt P10828); assay: qHTS assay for small molecule agonists of thyroid hormone receptor beta signaling (AID 588545; calls by dose curve)
In short: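 Beta-lactamase reporter activity under TR response element control is measured in HEK 293 cells after 18 hrs compound exposure. Signal is ratiometric CCF4 fluorescence, 460/530 nm.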

[18] = target: Bile acid receptor (Homo sapiens) (UniProt Q96RI1); assay: qHTS assay for small molecule antagonists of farnesoid X receptor signaling (AID 588526; calls by dose curve)
In short: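 Beta-lactamase reporter antagonist mode: HEK293T FXR-UAS-bla cells, titrated compound, CDCA stimulation, 16 h 37 C, CCF4 dye 2 h RT. Data normalized to CDCA 50 uM and DMSO; Hill-fit IC50.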

[19] = target: Androgen receptor (Homo sapiens) (UniProt P10275); assay: qHTS assay for small molecule agonists of androgen receptor signaling (AID 588515; active = well fitted curve in the direction sought with a large enough effect in the signal ratio, with a control signal flat; the % refers to the signal ratio); details: AR-UAS-bla HEK293, beta-lactamase ratio, agonist 16 h; activation: stronger effect = higher value
In short: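 EC50 and efficacy came from Hill fits of titrations (up to 92 uM) normalized to 30 nM R1881 as 100% and DMSO as 0%. Compound exposure was 16 h at 37 C on AR-UAS-bla HEK293 cells, with a 405/460/530 nm CCF4 fluorescence read.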

[20] = target: Androgen receptor (Homo sapiens) (UniProt P10275); assay: qHTS assay for small molecule antagonists of androgen receptor signaling (AID 588516; active = well fitted curve in the direction sought with a large enough effect in the signal ratio, with a control signal flat, not every such curve was filed as active; the % refers to the signal ratio)
In short: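 AR-UAS-bla GripTite HEK 293 cells (2000/well) treated with compound titrations plus 10 nM R1881 for 16 h at 37C. Beta-lactamase read by CCF4 FRET (460/530 nm); IC50 from Hill fits, normalized to R1881 and DMSO control wells.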

Sequence of DNA dC->dU-editing enzyme APOBEC-3G (Homo sapiens) (Q9HC16 whole entry, looked up): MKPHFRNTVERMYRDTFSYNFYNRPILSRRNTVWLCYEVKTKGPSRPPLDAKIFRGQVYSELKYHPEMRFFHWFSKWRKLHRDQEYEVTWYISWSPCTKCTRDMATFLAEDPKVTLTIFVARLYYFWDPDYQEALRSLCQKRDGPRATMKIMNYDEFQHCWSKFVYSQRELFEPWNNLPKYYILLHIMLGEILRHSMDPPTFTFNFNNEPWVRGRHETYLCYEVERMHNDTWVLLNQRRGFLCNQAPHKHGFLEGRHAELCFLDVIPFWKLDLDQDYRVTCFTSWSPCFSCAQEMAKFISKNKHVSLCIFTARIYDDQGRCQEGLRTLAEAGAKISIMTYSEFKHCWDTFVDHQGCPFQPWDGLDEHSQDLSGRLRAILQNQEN
Sequence of Ubiquitin carboxyl-terminal hydrolase 1 (Homo sapiens) (O94782 whole entry, looked up): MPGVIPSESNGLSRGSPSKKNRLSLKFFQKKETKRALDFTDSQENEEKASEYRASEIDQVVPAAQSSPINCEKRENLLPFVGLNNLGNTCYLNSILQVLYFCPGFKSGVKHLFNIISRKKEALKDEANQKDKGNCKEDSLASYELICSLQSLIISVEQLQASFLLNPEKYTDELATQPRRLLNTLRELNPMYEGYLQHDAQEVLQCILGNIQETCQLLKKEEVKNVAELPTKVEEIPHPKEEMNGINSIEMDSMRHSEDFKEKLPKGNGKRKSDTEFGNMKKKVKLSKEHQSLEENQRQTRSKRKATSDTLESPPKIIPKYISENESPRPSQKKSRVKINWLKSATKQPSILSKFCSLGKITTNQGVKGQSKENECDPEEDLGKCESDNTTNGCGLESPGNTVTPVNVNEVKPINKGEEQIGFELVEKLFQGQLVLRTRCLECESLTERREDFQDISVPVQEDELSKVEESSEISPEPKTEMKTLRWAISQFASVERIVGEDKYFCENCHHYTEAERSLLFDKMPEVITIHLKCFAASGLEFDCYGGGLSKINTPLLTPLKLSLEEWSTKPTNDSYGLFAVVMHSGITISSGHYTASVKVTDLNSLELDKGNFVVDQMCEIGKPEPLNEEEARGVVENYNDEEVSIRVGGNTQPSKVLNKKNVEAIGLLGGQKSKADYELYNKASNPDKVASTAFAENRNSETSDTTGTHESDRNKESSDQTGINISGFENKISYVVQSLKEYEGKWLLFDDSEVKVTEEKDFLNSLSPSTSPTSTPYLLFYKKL
Sequence of phosphoglycerate mutase (Leishmania major) (Q4Q090 1-553): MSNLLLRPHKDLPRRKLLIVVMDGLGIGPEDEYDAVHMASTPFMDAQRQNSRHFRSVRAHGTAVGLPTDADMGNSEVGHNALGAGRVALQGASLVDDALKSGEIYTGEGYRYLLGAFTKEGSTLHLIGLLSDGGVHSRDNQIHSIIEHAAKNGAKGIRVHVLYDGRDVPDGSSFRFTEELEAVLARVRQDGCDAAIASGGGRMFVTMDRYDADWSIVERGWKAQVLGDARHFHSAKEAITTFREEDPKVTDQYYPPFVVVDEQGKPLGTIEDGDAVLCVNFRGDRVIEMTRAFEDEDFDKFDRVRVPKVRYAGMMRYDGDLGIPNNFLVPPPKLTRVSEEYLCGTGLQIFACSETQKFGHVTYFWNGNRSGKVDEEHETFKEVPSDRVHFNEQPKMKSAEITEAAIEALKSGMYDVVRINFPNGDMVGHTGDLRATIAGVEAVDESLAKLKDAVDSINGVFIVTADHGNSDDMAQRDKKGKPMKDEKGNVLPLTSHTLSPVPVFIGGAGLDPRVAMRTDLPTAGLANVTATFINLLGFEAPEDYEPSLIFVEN
Sequence of Thyroid hormone receptor beta (Homo sapiens) (P10828 whole entry, looked up): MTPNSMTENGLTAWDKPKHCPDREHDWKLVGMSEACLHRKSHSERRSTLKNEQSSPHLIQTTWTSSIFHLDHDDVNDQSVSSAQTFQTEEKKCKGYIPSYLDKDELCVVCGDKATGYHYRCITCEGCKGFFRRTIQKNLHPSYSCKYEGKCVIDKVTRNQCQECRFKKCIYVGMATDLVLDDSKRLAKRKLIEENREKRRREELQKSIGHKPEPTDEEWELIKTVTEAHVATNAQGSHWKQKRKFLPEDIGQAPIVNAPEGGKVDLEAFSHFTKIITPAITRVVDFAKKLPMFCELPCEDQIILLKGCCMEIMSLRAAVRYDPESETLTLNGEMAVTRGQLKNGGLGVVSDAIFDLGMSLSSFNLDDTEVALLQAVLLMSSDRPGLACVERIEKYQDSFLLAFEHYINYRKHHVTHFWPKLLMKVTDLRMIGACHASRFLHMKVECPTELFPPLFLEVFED
Sequence of Estrogen receptor (Homo sapiens) (P03372 whole entry, looked up): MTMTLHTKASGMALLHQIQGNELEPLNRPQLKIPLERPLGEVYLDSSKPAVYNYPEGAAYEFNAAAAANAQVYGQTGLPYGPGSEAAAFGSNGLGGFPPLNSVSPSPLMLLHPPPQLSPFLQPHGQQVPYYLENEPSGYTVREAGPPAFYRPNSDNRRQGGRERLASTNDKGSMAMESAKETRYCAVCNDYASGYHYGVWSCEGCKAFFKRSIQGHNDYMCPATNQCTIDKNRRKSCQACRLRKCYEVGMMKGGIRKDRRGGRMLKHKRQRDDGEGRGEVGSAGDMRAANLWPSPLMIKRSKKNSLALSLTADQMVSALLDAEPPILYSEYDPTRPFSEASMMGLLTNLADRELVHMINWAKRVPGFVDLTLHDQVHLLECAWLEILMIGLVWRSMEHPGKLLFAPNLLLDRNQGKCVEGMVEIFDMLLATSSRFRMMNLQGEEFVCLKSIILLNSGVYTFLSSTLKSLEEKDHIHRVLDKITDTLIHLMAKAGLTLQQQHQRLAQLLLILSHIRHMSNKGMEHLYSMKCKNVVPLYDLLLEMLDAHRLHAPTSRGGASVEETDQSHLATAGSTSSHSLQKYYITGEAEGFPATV
Sequence of Androgen receptor (Homo sapiens) (P10275 whole entry, looked up): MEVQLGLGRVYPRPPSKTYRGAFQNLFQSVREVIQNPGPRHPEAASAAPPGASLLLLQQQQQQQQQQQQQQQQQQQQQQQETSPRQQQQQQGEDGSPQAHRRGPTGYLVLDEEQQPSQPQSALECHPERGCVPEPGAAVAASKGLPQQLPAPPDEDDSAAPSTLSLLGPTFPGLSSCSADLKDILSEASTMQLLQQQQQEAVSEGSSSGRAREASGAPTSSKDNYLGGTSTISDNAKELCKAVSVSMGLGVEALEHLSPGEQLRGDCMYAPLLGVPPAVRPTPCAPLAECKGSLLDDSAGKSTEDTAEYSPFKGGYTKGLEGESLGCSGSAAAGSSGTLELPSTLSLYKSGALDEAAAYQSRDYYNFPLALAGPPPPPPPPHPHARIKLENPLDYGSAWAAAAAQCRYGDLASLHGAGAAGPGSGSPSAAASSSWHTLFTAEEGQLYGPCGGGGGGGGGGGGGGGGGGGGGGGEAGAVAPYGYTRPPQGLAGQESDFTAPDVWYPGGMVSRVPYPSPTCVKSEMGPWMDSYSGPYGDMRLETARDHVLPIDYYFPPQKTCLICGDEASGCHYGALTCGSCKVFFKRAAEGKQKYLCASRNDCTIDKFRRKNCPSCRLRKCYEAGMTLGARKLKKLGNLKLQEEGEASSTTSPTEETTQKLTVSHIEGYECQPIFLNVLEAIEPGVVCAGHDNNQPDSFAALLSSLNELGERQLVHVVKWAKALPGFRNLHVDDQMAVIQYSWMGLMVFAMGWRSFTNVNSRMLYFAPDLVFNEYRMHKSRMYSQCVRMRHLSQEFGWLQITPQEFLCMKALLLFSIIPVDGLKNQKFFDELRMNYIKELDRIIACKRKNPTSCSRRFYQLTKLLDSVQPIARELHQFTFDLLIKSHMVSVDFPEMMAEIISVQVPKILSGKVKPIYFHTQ
Sequence of Peroxisome proliferator-activated receptor gamma (Homo sapiens) (P37231 whole entry, looked up): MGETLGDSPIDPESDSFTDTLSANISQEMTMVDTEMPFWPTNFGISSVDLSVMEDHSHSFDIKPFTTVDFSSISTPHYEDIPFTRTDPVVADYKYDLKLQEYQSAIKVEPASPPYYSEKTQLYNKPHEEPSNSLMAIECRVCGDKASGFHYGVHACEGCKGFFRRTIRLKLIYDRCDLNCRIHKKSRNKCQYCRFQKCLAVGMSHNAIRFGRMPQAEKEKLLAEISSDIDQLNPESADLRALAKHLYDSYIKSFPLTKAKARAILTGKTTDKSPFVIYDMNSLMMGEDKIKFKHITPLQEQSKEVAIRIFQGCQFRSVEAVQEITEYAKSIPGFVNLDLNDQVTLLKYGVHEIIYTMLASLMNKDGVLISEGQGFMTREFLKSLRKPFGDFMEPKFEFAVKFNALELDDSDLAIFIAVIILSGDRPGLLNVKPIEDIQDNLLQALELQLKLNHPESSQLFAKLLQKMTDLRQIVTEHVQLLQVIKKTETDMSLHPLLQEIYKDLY
Sequence of Glucocorticoid receptor (Homo sapiens) (P04150 whole entry, looked up): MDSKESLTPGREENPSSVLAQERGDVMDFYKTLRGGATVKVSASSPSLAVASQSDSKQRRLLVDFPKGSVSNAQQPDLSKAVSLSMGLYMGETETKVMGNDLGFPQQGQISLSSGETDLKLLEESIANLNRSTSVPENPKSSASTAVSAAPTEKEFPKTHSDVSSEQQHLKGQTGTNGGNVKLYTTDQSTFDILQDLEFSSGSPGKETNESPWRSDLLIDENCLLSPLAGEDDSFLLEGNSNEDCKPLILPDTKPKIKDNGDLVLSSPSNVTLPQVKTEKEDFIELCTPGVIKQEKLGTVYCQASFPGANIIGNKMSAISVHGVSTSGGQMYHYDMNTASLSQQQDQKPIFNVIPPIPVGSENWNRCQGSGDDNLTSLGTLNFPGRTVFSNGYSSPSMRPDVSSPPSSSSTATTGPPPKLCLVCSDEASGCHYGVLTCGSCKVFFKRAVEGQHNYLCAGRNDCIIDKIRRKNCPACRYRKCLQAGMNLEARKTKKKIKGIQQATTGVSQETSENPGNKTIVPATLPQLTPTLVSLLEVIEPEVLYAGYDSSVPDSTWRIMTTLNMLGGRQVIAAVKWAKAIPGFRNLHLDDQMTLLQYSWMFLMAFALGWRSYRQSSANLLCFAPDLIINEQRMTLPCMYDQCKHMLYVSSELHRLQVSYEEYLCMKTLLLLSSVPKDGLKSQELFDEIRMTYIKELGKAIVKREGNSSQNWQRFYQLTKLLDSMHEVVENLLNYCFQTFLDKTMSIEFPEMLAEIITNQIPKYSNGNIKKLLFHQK

In the case of Cc1nc2sccn2c(=O)c1CCN1CCC(=C(c2ccc(F)cc2)c2ccc(F)cc2)CC1, the outcome [1] is reported as “inactive” and the Potency [2] is reported as “inactive”.
For COc1cc2c(cc1OC)-c1cc(=Nc3c(C)cc(C)cc3C)n(C)c(=O)n1CC2, the outcome [1] was “inactive” and the Potency [3] was “inactive”.
With CCCCCCCC/C=C\CCCCCCCC(=O)NCc1ccc(O)c(OC)c1 the outcome [1] was “inactive”, the Potency [2] was “inactive” and the Potency [3] was “inactive”. The outcome [4] was “inactive”.
With COc1cc(Cc2cnc(N)nc2N)cc(OC)c1OC the outcome [1] was “inactive”, the Potency [5] was “inactive” and the Potency [3] was “inactive”. For the same compound, the outcome [4] was “inactive”, the outcome [6] was “inactive” and the Potency [7] was “inactive”. The activation [8] was -1.11% (inactive), the Potency [9] was “inactive” and the max response [10] was 38%. For the same compound, the outcome [11] was “inactive”, the outcome [12] was “inactive” and the outcome [13] was “inactive”. The outcome [14] was “inactive”, the outcome [15] was “inactive” and the max response [16] was 1.73%. The Potency [17] was “inactive”.
In the case of c1cc(CN2CCCCC2)cc(OCCCNc2nc3ccccc3s2)c1, the outcome [1] is reported as “inactive”, the Potency [5] is reported as “inactive” and the outcome [4] is reported as “inactive”.
For CC(C)(C)c1ccc(C(=O)CCCN2CCC(OC(c3ccccc3)c3ccccc3)CC2)cc1, the outcome [1] was “inactive”, the Potency [2] was “inactive” and the Potency [3] was “inactive”.
In the case of C(=C\c1ccccc1)/CN1CCN(C(c2ccccc2)c2ccccc2)CC1, the outcome [1] is reported as “inactive”, the Potency [2] is reported as “inactive” and the Potency [3] is reported as “inactive”.
With C[C@]12CC[C@@H]3c4ccc(O)cc4C[C@@H](CCCCCCCCCS(=O)CCCC(F)(F)C(F)(F)F)[C@H]3[C@@H]1CC[C@@H]2O (stereo partly specified) the outcome [1] was “inactive” and the Potency [3] was “inactive”.
In the case of CC(C)NCC(O)c1cc(O)cc(O)c1 (stereo unspecified), the outcome [1] is reported as “inactive”, the Potency [5] is reported as “inactive” and the Potency [3] is reported as “inactive”.
With CN(C)CC/C=C1\c2ccccc2COc2ccccc21 the outcome [1] was “inactive”, the Potency [5] was “inactive” and the outcome [4] was “inactive”.
With C[C@H](CS)C(=O)N1CCC[C@H]1C(=O)O the outcome [1] was “inactive” and the Potency [3] was “inactive”.
For CN1C[C@H](C(=O)N[C@]2(C)O[C@@]3(O)[C@@H]4CCCN4C(=O)[C@H](Cc4ccccc4)N3C2=O)C[C@@H]2c3cccc4[nH]cc(c34)C[C@H]21, the outcome [1] was “inactive” and the Potency [3] was “inactive”.
In the case of CCN(CC)CCOCCOC(=O)C1(c2ccccc2)CCCC1, the outcome [1] is reported as “inactive”, the Potency [5] is reported as “inactive” and the outcome [4] is reported as “inactive”.
For CC(C)(Oc1ccc(CCNC(=O)c2ccc(Cl)cc2)cc1)C(=O)O, the outcome [1] was “inactive”, the Potency [5] was “inactive” and the Potency [3] was “inactive”. The outcome [6] was “inactive”, the Potency [7] was “inactive” and the outcome [18] was “inactive”. The activation [8] was -5.13% (inactive), the Potency [9] was “inactive” and the outcome [13] was “inactive”. For the same compound, the outcome [14] was “inactive”, the outcome [15] was “inactive” and the max response [16] was 19.7%. For the same compound, the Potency [17] was “inactive”.
In the case of CCCCOCCOCCOCc1cc2c(cc1CCC)OCO2, the Potency [5] is reported as “inactive”, the activation [19] is reported as 19.3% (inactive) and -3.12% (inactive) and the outcome [20] is reported as “inactive”. The outcome [18] was “inactive”, the max response [10] was 7.63% and the outcome [11] was “inactive”. The outcome [12] was “inactive”, the outcome [13] was “inactive” and the max response [16] was 14.8% and -2.85%. For the same compound, the Potency [17] was “inactive”.
